A selection: hits, their analogues and other compounds. The true share with any hit is near 2.8%.
PP5 inh = blocks human protein phosphatase 5 activity; purified PP5c, OMFP substrate fluorescence; inhibition, % at 6.7 µM; 320,000 compounds, 0.18% hits;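 active = inhibition above the campaign's mean inhibition across all tested compounds plus 3 SD, cut at about 9.5% in these data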;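 also: 0% = DMSO only and 100% = 100 µM cantharidin control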
Target sequence (P53041 whole entry, looked up): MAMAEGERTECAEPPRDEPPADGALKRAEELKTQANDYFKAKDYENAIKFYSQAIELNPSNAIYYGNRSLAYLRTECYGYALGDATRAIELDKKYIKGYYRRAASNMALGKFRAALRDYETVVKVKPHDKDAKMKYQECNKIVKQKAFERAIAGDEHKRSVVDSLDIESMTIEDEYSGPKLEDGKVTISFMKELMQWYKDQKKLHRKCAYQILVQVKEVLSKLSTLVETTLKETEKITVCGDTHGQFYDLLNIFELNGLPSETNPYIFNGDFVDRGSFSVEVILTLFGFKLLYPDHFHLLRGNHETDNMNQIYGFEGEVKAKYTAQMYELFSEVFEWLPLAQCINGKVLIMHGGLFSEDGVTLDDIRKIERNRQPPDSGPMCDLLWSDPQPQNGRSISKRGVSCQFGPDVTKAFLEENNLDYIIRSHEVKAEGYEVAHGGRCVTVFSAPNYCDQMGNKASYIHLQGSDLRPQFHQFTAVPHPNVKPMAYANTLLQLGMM
GASC-1 inh = inhibitors of human GASC-1 (JMJD2C) demethylase | AID 2099 | 330,000 compounds, 0.069% hits | GST-JMJD2C(1-420) H3K9me3 demethylation, DELFIA europium | inhibition, % at 2.35 µM | Q9H3R0;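 active = more than half of a compound's replicate wells show inhibition beyond 50%, single wells judged on their own value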;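 also: signal counts dimethyl H3K9 product captured on neutravidin plate; 0% = median of DMSO wells and 100% = 0.3 times that DMSO median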
KLK7 zymogen act = proKLK7 (human) activation, primary screen; purified proKLK7, EDANS-DABCYL substrate fluorescence; 100% is mature enzyme control, 0% vehicle; activation, % at 7 µM; 370,000 compounds, 0.9% hits; AID 652039;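 active = activation above the mean of all tested compounds plus 3 SD, computed per campaign excluding outliers beyond control limits, cut at about 13% in these data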
PP1 inh = blocks human PP1-alpha phosphatase, a PP5 counter-screen. P62136. 320,000 compounds, 0.9% hits. purified PP1alpha, OMFP fluorescence. AID 2235. inhibition, % at 6.7 µM;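 active = inhibition above the mean inhibition of all tested compounds plus 3 SD, computed separately for each screening campaign, cut at about 15% in these data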
PG9 binder = small molecules binding HIV-1 gp120 antibody PG9; TR-FRET gp120-PG9 antibody binding; inhibition, % at 6.7 µM; 360,000 compounds, 0.43% hits; in the data active = inhibition above about 8.5%
Rev-erbA mod = Rev-erb alpha (human) modulation; activity, % at 10 µM; Rev-erbα–FITC-DNA binding, fluorescence polarization, 90 min; 370,000 compounds, 0.79% hits; P20393;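 active = activity above about 14%, limit read from the data; passing the limit was not always enough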;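 also: 0% = DMSO wells with 35 nM protein and 100% = DMSO wells with 750 nM protein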
KLK7 act conf = confirmation of human kallikrein-7 zymogen activators | purified proKLK7, EDANS-DABCYL substrate fluorescence; scaled: vehicle 0, mature enzyme 100 | 3,200 compounds, 68% hits | shares compounds with KLK7 zymogen act | activation, % at 7 µM | AID 686949;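 active = activation, as change over the incubation, above the mean of all tested compounds plus 3 SD, cut at about 13% in these data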
EDANS interfere = optically interferes with EDANS-DABCYL signal, flagging KLK7 hits | EDANS-DABCYL substrate fluorescence interference, no enzyme, 4 h; solvent 0%, active enzyme control 100% | shares compounds with KLK7 zymogen act | 3,200 compounds, 80% hits | activation, % at 7 µM;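 active = activation above the all-compound mean plus 3 SD, ignoring values outside control-based bounds, cut at about 4.8% in these data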;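 also: value is the 4 h activation minus the activation read at time zero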
EDANS interf = optically interferes with EDANS-DABCYL fluorescence, kallikrein-7 activator counter-screen. shares compounds with KLK7 zymogen act. EDANS-DABCYL peptide fluorescence interference, no enzyme. EC50, µM. 250 compounds, 20% hits. AID 720493;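 active = compounds that raise the fluorescence signal in this interference counterscreen, with EC50 at or below 10 µM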;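 also: intact quenched peptide substrate alone read at 355 nm excitation and 520 nm emission; signal is fluorescence gain from T0 to T4 after four hours at room temperature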
The depositor's hits bear a star; x = no result shown.

SMILES	PP5 inh	GASC-1 inh	KLK7 zymogen act	PP1 inh	PG9 binder	Rev-erbA mod	KLK7 act conf	EDANS interfere	others
Nc1c(C(=O)NCCN2CCOCC2)c2nc3ccccc3nc2n1-c1ccccc1	4	24	28*	1	-1	1	8	9.1*
CCc1cc(=O)oc2cc(OC(C)=O)cc(OC(C)=O)c12	1	25	79*	-1	7	-2	486*	534*
O=C(NCc1ccccc1)[C@H]1CCCN1C(=O)[C@H]1CCCN1C(=O)c1ccccc1C(F)(F)F	x	x	0	x	0	-2	x	x
O=C1c2ccccc2/C(=C\c2ccc(O[C@@H]3CCCCO3)cc2)N1c1ccccc1	x	x	100*	x	-1	-5	4	15*
Nc1c(C(=O)NCc2ccccc2)nnn1Cc1ccccc1	-1	3	0	-1	-3	-2	x	x
Cc1nc2c(c3c1[nH]c1ccccc13)C(O)CC(C)(C)C2 (centres undefined)	-1	-1	34*	-1	1	4	41*	40*
CCC(NC(=O)OCc1ccccc1)C(=O)Oc1ccc2ccc(=O)oc2c1 (centres undefined)	0	2	75*	2	2	-7	434*	455*
CCC[C@H]1[C@@H](N(C)CC2CCCCC2)CC[C@@]23CCCN2C(=O)CCC[C@@H]13	x	x	x	x	x	-4	x	x
CC1(C)OC(=O)C2=C(CC(CCc3ccccc3)OC2c2cccc(C(F)(F)F)c2)O1 (centres undefined)	x	x	-1	x	2	-3	x	x
O=C(OC12CCCN(C1)/C(=C/c1cccc(Cl)c1)C2)C1CCCC1 (centres undefined)	x	x	-1	x	x	3	x	x
c1ccn2c(c1)nc1c2nc2ccccn21	1	-4	81*	-3	-9	6	70*	73*
Cc1cc(=O)oc2c3c(cc(OCC(=O)N[C@@H](C)C(=O)O)c12)OC(C)(C)CC3	x	5	64*	x	1	-4	62*	73*
C=CCn1c(C)cc(-c2csc(N)n2)c1C	0	-2	0	15	-1	-4	x	x
CCC(=O)Oc1ccc2c(c1)OC1(OC(C)=O)OC(C)CC1=C2C (centres undefined)	2	-2	297*	-2	3	-5	610*	615*
COc1ccc(C(=O)CSc2nnc(-c3cccs3)o2)cc1OC	x	x	1	x	x	14	x	x
CCc1cc(=O)oc2cc(OC(=O)c3ccco3)ccc12	-1	3	353*	-2	-2	-2	788*	761*
C=CCNC(=S)NNC(=O)c1cccn(Cc2ccc(Cl)c(Cl)c2)c1=O	1	-23	22*	-1	-1	-2	33*	36*
N#Cc1nc(-c2ccccc2)oc1NCCN1CCCCC1	0	2	40*	-2	1	0	8	10*
CCOc1ccc(-n2c(SCC(=O)c3ccc4ccccc4c3)nnc2-c2cccc(Cl)c2)cc1	x	x	0	x	x	-1	x	x
O=S(=O)(c1ccc(C(F)(F)F)cc1)N1CCCc2nc(-c3ccc(Br)cc3)ccc21	x	x	1	x	0	-1	x	x
COc1cccc2c(=O)cn[nH]c12	-2	-9	84*	-5	1	2	66*	64*
Cc1ccc2nc3c(cc(C(=O)NCC4CCCO4)c(=N)n3C3CCCC3)c(=O)n2c1 (centres undefined)	0	-5	81*	2	1	-1	72*	81*
CC1CCCN(CCCNC(=O)c2coc3nc4ccccc4nc23)C1 (centres undefined)	5	-5	30*	-1	2	5	50*	76*
Nc1ccc(C(=O)Nc2nc3ccccc3s2)cc1	2	4	-1	-1	-1	1	x	x
CCn1c(SCC(=O)NN=Cc2c[nH]c3ccccc23)nc2ccccc21	x	x	0	x	x	0	x	x
SMILES	PP5 inh	GASC-1 inh	KLK7 zymogen act	PP1 inh	PG9 binder	Rev-erbA mod	KLK7 act conf	EDANS interfere	others
O=C(N[C@H](Cc1ccccc1)C(=O)N1CCCN(Cc2ccccc2F)CC1)[C@H]1O[C@@H](n2ccc(=O)[nH]c2=O)[C@H](O)[C@@H]1O	x	x	0	x	-1	2	x	x
CCOC(=O)CSc1nc(C)cc(C)c1C#N	-1	3	30*	3	0	-2	56*	54*
COc1ccc2c(c1)SCCC2=O	3	-20	-2	-1	1	1	x	x
Nc1cc(Oc2ccc(Cl)cc2Cl)nc(N)n1	0	3	0	-2	0	-4	x	x
COc1ccc(-c2oc3ccc(-c4cc(OC)c(OC)c(OC)c4)cc3c2-c2ccc(OC)nc2)cc1	2	-2	0	-3	-1	5	x	x
COc1cc(-c2nnc(SCC(=O)N3C(C)CCCC3C)o2)cc(OC)c1OC (centres undefined)	x	x	0	x	x	2	x	x
Cc1cccc(-n2c(O)c(C=Nc3ccc(O)cc3)c3ccccc3c2=O)n1	0	2	18*	-2	-1	-2	23*	23*
CCOC(=O)CSc1nc2cc3c(cc2cc1C)OCO3	4	0	1	2	-2	-2	x	x
C=CCNC(=S)NNC(=O)c1cccn(Cc2ccc(Cl)cc2Cl)c1=O	2	2	22*	1	-1	-1	30*	28*
COc1ccc(Oc2nc(-c3ccccn3)nc3ccccc23)cc1	-2	3	0	15	0	0	x	x
C=CCNC(=O)CN(C(=O)Cc1cccc(OC(F)(F)F)c1)c1cccc(Br)c1	x	x	0	x	x	2	x	x
COc1cc(OC)c(C2C(C(=O)Nc3ccccc3)=C(C)Nc3ncnn32)cc1OC (centres undefined)	0	5	0	-7	0	0	x	x
Cc1ccc(SCc2nc3ccccc3n2CC(=O)Nc2ccccc2)cc1	4	-6	-1	1	0	-1	x	x
COc1ccc(-c2cc(C(F)(F)F)nc(SCC(N)=O)n2)cc1	3	5	15*	1	0	4	6	6.6*
